# PubChem BioAssay (Tox21)
# Several values for one entry are separate records, joined by “and”; a condition that tells them apart may be missing. Equal entries are not always repeated. Records with an inconclusive call do not appear. Entries that show only a call come without a potency. A number with no mark means an inactive call. Activity calls are given as the source filed them. Calls follow the shape of the dose curve; as a rule, active = well fitted cell-killing curve with a large enough effect in the repeat runs; inconclusive = weak or mixed curves, or effect the other way; inactive = flat fitted curve, though single readings scatter.
# Assay: qHTS assay to identify small molecule agonists of the constitutive androstane receptor (CAR) signaling pathway - cell viability counter screen (AID 1224836); also: nearly all actives have a fitted effect of over 45% in size
# Conditions: HepG2-CYP2B6-hCAR viability, CellTiter-Fluor, 23 h, PK11195 added to every well; series mostly up to 92.4 µM; viability change, negative = cytotoxic: at the top concentration
# From the text: U.S. Tox21 Program National Center for Advancing Translational Sciences [NCATS] NIH Chemical Genomics Center [NCGC] U.S. Environmental Protection Agency [EPA] National Institutes of Environmental Health Sciences [NIEHS] National Toxicology Program [NTP] U.S. Food and Drug Administration [FDA] Tox21 Assay Overview: The constitutive androstane receptor (CAR) is a nuclear receptor which regulates multiple drug metabolizing enzymes (DMEs) and transporters. Activating CAR will generally increase the transcription and subsequent translation of CYP2B6 and CYP3A4. These two DMEs represent about 50% of the drug metabolizing potential in the body. […] Recently, there have also been studies performed indicating CARs role in energy metabolism and cancer therapy. Therefore, inducing CARs activity could have a potential effect on diabetes and cancer. Identifying environmental toxins and compounds which modulate CAR, through the use of the Tox21 10K compound collection, will be an important step in determining the toxicity and potential therapeutic effects these factors will have on the human body. To differentiate true CAR agonists from cytotoxic substances, the assay is multiplexed with a cell viability assay.
# Tox21 Assay Protocol Summary: A double-stable (hCAR and CYP2B6-2.2kb) transfected cell line, derived from human hepatoma (HepG2) cells, was utilized for the duration of the quantitative high-throughput screens. The HepG2-CYP2B6-hCAR cells were dispensed at 2500 cells/4 uL/well in 1536-well white solid bottom plates using a Multidrop Combi. After the assay plates were incubated at 37 C/5% CO2 for 4 hrs, 23 nL of compounds at 15 concentrations (from 5-48 columns) or positive control (from 1 to 4 columns) were transferred to the assay plates using a Pintool station. One uL of PK11195 (final concentration = 0.75 uM) was added, using a Flying Reagent Dispenser, inside each well. After a 23 hr incubation period at 37 C/5% CO2, 1 uL of CellTiter-Fluor reagent was added into each well of the assay plates using a Flying Reagent Dispenser. The fluorescence intensity in the plates was then measured using a ViewLux plate reader.
# Potency is read from the fitted curve at half-maximal effect.
SMILES,Potency,"viability change, negative = cytotoxic"
CCCCn1cc[n+](C)c1,inactive,
COCC(=O)N(c1c(C)cccc1C)C(C)C(=O)OC (stereo not given),inactive,
COP(=O)(OC)OC=C(Cl)Cl,inactive,
COc1ccc(N)cc1,inactive,
CCCCCCn1cc[n+](C)c1,inactive,
CCC(=O)C(CC(C)N(C)C)(c1ccccc1)c1ccccc1 (stereo not given),,-29%
Nc1ccccc1,inactive,
O=[N+]([O-])c1ccccc1O,inactive,
Nc1ccc(-c2ccc(N)c(Cl)c2)cc1Cl,inactive,
O=C(O)C(Cl)Cl,inactive,
CC[N+](CC)(CC)CC,inactive,
CCCn1cc[n+](C)c1,inactive,
CCOP(=S)(OCC)Oc1ccc2c(C)c(Cl)c(=O)oc2c1,inactive,
O=S(=O)(O)O,inactive,
Nc1ccc(Cl)cc1,inactive,
CCCC[n+]1ccc(C)cc1,inactive,
CNC,inactive,
O=P1(N(CCCl)CCCl)NCCCO1 (stereo not given),inactive,
CCCCCCCCCCCCCC[P+](CCCCCC)(CCCCCC)CCCCCC,7.73 µM (active) and 9.77 µM (active),
Cc1cc(Cl)ccc1OCC(=O)O,inactive,

SMILES,Potency,"viability change, negative = cytotoxic"
CC[N+]1(C)CCCC1,inactive,
C1CCC(NC2CCCCC2)CC1,inactive,
CCCC[n+]1ccccc1C,inactive,
CCCCCCCCCCCC(=O)O,inactive,
O=c1nc(O)n(Cl)c(=O)n1Cl,inactive,
C[C@]12CCC(=O)C=C1CC[C@@H]1[C@@H]2CC[C@]2(C)C(=O)CC[C@@H]12,inactive,
CCCCCCCCCCCCOS(=O)(=O)O,inactive,
COP(=O)(OC)C(O)C(Cl)(Cl)Cl (stereo not given),inactive,
O=[N+]([O-])O,inactive,
CN(C)[C@@H]1C(=O)C(C(N)=O)=C(O)[C@@]2(O)C(=O)C3=C(O)c4c(O)cccc4[C@@](C)(O)[C@H]3[C@H](O)[C@@H]12,inactive,
CCCCCC[n+]1ccccc1,inactive,
OCCOc1ccccc1,inactive,
Cc1cc(Cl)ccc1N,inactive,
Oc1ccccc1-c1ccccc1,inactive,
N#CS,inactive,
Nc1ccc(-c2ccc(N)cc2)cc1,inactive,
CC(=O)O,inactive,
O=C(O)CCl,inactive,
CCn1cc[n+](C)c1C,inactive,
O=c1[nH]c(=O)n(Cl)c(=O)n1Cl,inactive,
